Reference: PubChem BioAssay AID1508600 (Functional Genomics Laboratory (NCATS/FGL), 2020)
Out of some 53,000 sequences screened, about 3,700 (7%) were called active. This excerpt belongs to a sample that is enriched for actives. Values without a mark were called inactive.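 Rule for the calls: active = gene knockdowns whose robust z-score for IL-1 alpha signal is at least 2 or at most -2, so actives lie on both sides; inactive = the rest.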

Experiment: Components of the Cytosolic LPS Sensing Pathway: Gene Identification via Genome-wide siRNA Screen;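 note: robust z of the log signal after scaling to non-targeting control siRNA wells of the plate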
Settings: RAW264.7 macrophages, IL-1a HTRF, actives lie on both sides, screened at 100 nM (by protocol), cells primed 5 h with Pam3CSK4 first
How it was run: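 Cells (RAW264.7, 1×10^4 per well) were transfected with siRNA at 100 nM and cultured 48h at 37 degrees C. Pam3CSK4 was added for 5 hours; LipidA transfection followed for 24 hour. IL-1a was then measured by HTRF.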

First: GUUACCUCAGUGUUAUACUTT against Olfr45
Second: GGUGAAAAGAUGCAGGUGATT against Atp1a3
The z-score of the first is higher: 1.7 for the first, -1.1 for the second.

First: GGGCAGGAACAAAAGAAGCTT against Dsc1
Second: GGUGUCACCAUUUCAGUGGTT against Lbp
The z-score of the first is lower: 0.165 for the first, 0.703 for the second.

Compared with GCAUUCAUGUGCUCUGCCCTT against Ifitm6, GGCAUUGAAUUAAAGAUACTT against Myct1 is lower in z-score: -0.952 for the first, -1.06 for the second.

Going from GCAUCACGGAUUCGAAUUGTT against Dgkz to GGAAGACAUAAUAAUAGAGTT against Rad17, the z-score falls from -1.25 to -1.39.

Going from CCUACAAGAACGAAGAUUUTT against Pla2g4d to CCACCUACGUCAACACUAATT against Kcnh6, the z-score falls from -1.67 to -1.8.

Compared with CCAGAUGUUGGAUAAAACGTT against Fbxw10, GGAAAUUUCAGUCGAACAGTT against Arhgap31 is higher in z-score: -0.333 for the first, 0.333 for the second.

Going from GGUCUUUGACAGAAUAAAATT against Yipf1 to GGCAUCCACCCUAAGGUCATT against Keap1, the z-score falls from 1.94 to 1.03.

First: GGCCUCCAAAUGAACAGCATT against Trmt61a
Second: GCUGUACGUAGAUUCCAGATT against Mmp21
The z-score of the first is lower: -0.365 for the first, 1.48 for the second.

Compared with GGAGAAACAUCAAUUGCACTT against Thbs2, GCUUGAUGACUCUAAACCUTT against Runx2 is higher in z-score: -0.0207 for the first, 1.29 for the second.

First: GCCUCUAUCUGUACUCUGGTT against Pdk2
Second: GCACAAAUCUGGUAAGUCATT against Gtf2h1
The z-score of the first is lower: -0.944 for the first, 0.474 for the second.

Going from GCAACAUAUGGUAUACUGUTT against Mdm4 to CCAUGAAAAACUUAGUGUGTT against Trim37, the z-score falls from 1.41 to 0.682.

First: CCUUGGGACUGACUGUAAGTT against Ptrh2
Second: GGUCUUAUUUUGAAGUGUUTT against Cybb
The z-score of the first is lower: -0.887 for the first, 0.013 for the second.

Going from GCGAUCAAAAAAGUUGCCUTT against Arhgap44 to GCUACAAGUGUUGCCUGAATT against Slit1, the z-score rises from -0.387 to 1.21.

Compared with GGUGCAGAGAAGAACAAGATT against Inpp1, CCACAGGGAGACAUGAUAUTT against Coprs is higher in z-score: -0.993 for the first, -0.292 for the second.

Going from GUGAUGUCACUAAUGCCAATT against Cd99 to GGAUAGACAGAAAUUCUCATT against Flot1, the z-score rises from 0.628 to 1.43.

First: GGAAAACUACUGGAACUGGTT against Irgm1
Second: GGUGAUCAUGCUAACCUUUTT against Pcolce
The z-score of the first is lower: 0.415 for the first, 0.436 for the second.

First: GGUGUAACUGGGCUGCAUGTT against Avpi1
Second: GCUGAUGGUAAAUUCACAGTT against Serpinb3c
The z-score of the first is higher: 0.269 for the first, -1.01 for the second.

Going from GCAUGUGUACCAUUUACCUTT against Prdx1 to GGAUGCCCUUGUCACAAAGTT against Fbl, the z-score falls from 1.87 to 0.154.

First: GGAACACUGUAUCUUACGGTT against Mtmr6
Second: GGAGAAGGUGACUUAAUAGTT against 9430077A04Rik
The z-score of the first is lower: 0.599 for the first, 0.76 for the second.

First: GGAGAUCACCUACGACAUGTT against Lgals8
Second: GGUCAUCUCAGUACUACAATT against Dgat2
The z-score of the first is higher: 0.446 for the first, 0.251 for the second.

First: GGCAAGAAAAACACUUUAUTT against Parp3
Second: GGCAUUGGAAGAUGCACAGTT against Scp2
The z-score of the first is higher: 1.85 for the first, 0.431 for the second.

Compared with GGUUAUAGCAUCCUUAACUTT against Tmem208, GGUGAAGUCUUACCUAUACTT against Aacs is lower in z-score: 1.06 for the first, -0.598 for the second.

In the case of CGAUGAACACACGUCUUAUTT against Dtl, the z-score is reported as 2.05 (active).
For GGCUGUCUUCUGAUCAAUUTT against Adamts3, the z-score was 2.42 (active).
With CCAACAUCGAGCUAGCCACTT against Psma5 the z-score was -2.28 (active).
With GGAUUGAGUGACGACUGACTT against Nova2 the z-score was 2.25 (active).
In the case of CCCAAUUAGGCUAUGCUAATT against Amfr, the z-score is reported as 2.27 (active).
With GGAGUGUUUGAGAAAUACCTT against Pnpla7 the z-score was 3.32 (active).
For GGAGUGGGAGAAGAUGGAATT against Mbd4, the z-score was 2.17 (active).
With GGAGGCAGAUGCUGGAAUCTT against Defb3 the z-score was 4.19 (active).
With GGCAAUUCUUAACCUGUCCTT against Tacc1 the z-score was -2.75 (active).
With GGAAGGAGGACAGAGGAAUTT against Tmem19 the z-score was 2.34 (active).
